TDP1 cell noCPT: qHTS for Inhibitors of human tyrosyl-DNA phosphodiesterase 1 (TDP1): qHTS in cells in absence of CPT; hit rate 15% among 420,000; Potency, µM (series often up to 46.2 µM), actives largely listed as inhibitors; DT40 Tdp1-/- hTDP1 cells, no CPT, ATP luminescence, 48 h; also: nearly all actives have a fitted effect of over 55% in size
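No-CPT arm: Tdp1-/-;hTDP1 DT40 cells (400/well) plus compounds, incubated ≥48 hr at 37 °C. Readout CellTiter-Glo luminescence.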
DRD3 antagonist: qHTS of D3 Dopamine Receptor Antagonist: qHTS; hit rate 2.5% among 360,000; D3R cells, DiscoveRx beta-arrestin luminescence, antagonist mode; stronger effect = lower value; D(3) dopamine receptor (Homo sapiens), P35462; AID 652054, 2013; max response, negative = inhibition, %; in the data active = max response below about -50%; inconclusive = no clear call, values can overlap the other calls
Target sequence (P35462 whole entry, looked up): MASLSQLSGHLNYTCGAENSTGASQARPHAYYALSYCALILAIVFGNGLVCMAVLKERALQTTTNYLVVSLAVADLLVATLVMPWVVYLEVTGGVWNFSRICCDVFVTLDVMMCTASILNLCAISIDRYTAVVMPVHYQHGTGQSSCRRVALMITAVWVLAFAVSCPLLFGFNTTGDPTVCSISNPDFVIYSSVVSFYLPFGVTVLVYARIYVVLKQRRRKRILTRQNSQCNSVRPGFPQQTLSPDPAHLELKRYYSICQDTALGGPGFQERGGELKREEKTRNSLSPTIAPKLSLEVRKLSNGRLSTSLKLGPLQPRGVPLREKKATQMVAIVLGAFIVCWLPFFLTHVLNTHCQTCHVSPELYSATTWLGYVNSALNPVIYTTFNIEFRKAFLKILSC
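Cells expressing the human receptor were seeded at 1500 cells/well, incubated overnight at 37 degrees C in 5% CO2, then exposed to library compounds with dopamine controls for 90 minutes at 37 degrees C before luminescent detection.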
DRD3 agonist: qHTS of D3 Dopamine Receptor Agonist: qHTS. D(3) dopamine receptor (Homo sapiens), P35462. D3R DiscoveRx beta-arrestin cells, luminescence, 90 min. max activation, %. hit rate 0.58% among 410,000. AID 652048, 2013; in the data active = max activation above about 30%
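Agonist mode: compounds and dopamine controls were applied to plated cells for 90 min at 37 degrees C after an overnight attachment at 1500 cells/well. Luminescent read-out followed 30 - 60 minutes at room temperature with DiscoveRx detection reagent.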
IL-1B inflam inh: qHTS for Inhibitors of Inflammasome Signaling: IL-1-beta AlphaLISA Primary Screen; THP-1 LPS/ATP IL-1B secretion, AlphaLISA, 16 h; stronger effect = lower value; activity change, % at 57.5 µM; hit rate 4.7% among 360,000; AID 743279, 2014; in the data active = activity change below about -50%; inconclusive = mostly about -30% to -49%
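THP-1 cells pretreated 1 hr with compounds (up to 57.5 uM final), then stimulated with LPS (250 ng/mL final) plus ATP (1.25 mM final); secreted IL-1B measured by AlphaLISA after 16 hr, decreased signal indicating inhibition.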
TDP1 cell CPT: qHTS for Inhibitors of human tyrosyl-DNA phosphodiesterase 1 (TDP1): qHTS in cells in presence of CPT | chicken DT40 Tdp1-/-;hTDP1 cells + 20 nM CPT, ATP luminescence, 48 h | Potency, µM (series often up to 46.2 µM), most hits filed as inhibitors | hit rate 12% among 420,000; also: nearly all actives have a fitted effect of over 55% in size
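Chicken DT40 Tdp1-/- cells complemented with human TDP1, 400 cells/well, exposed to compounds plus 20 nM camptothecin for at least 48 h at 37 C; viability read as ATP content by CellTiter-Glo luminescence.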
ClpP mod: qHTS Assay for Activators of ClpP; Potency, µM (doses to about 57.5 µM); purified B. subtilis ClpP, FRET peptide cleavage, 20 min; ATP-dependent Clp protease proteolytic subunit (Bacillus subtilis (strain 168)), P80244; hit rate 1.9% among 340,000; AID 651965, 2013; active = well fitted falling curve with a large enough effect; inconclusive = small, poorly fitted or top-dose-only effect; inactive = no such curve, though single readings can be large or run the other way; also: the source files actives as falling curves though it sought activators and does not explain the sign; nearly all actives have a fitted effect of over 65% in size
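Buffer: 100 mM Tris/HCl pH8, 100 mM KCl, 0.05% low protease BSA, 2.5% glycerol, 0.01% Tween-20. ClpP 10 microg/mL final; 20 min RT; delta FRET normalized to ADEP and DMSO controls.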
Of the large screens only hits and unclear results are named; the others gave an inactive call. Shown are actives, neighbours in structure and some others; about 21% of the full set was active somewhere. Unless noted, calls follow the shape of the dose curve; as a rule, active = well fitted inhibition curve with a large enough effect; inconclusive = small, poorly fitted or top-dose-only effect; inactive = flat fitted curve, though single readings scatter.

CCOC(=O)c1ccc(CN(Cc2ccccc2C)S(=O)(=O)c2ccc(F)c(C)c2)cc1	TDP1 cell noCPT inconclusive, TDP1 cell CPT inconclusive (no result: DRD3 antagonist, IL-1B inflam inh)
CSCCC(NC(=O)C1CCCCC1)C(=O)Nc1ccc(F)c(Cl)c1 (stereo not drawn)	TDP1 cell CPT inconclusive (no result: DRD3 antagonist, IL-1B inflam inh)
COCCOC(=O)c1c(C)oc2ccc(OC(=O)c3c(OC)cccc3OC)cc12	TDP1 cell noCPT 16.4µM, TDP1 cell CPT inconclusive
Cc1ccc(Nc2nc(N)c([N+](=O)[O-])c(NCc3ccccc3)n2)cc1	TDP1 cell noCPT inconclusive (no result: IL-1B inflam inh, ClpP mod)
N#C/C(=C\c1c(Oc2ccc(F)cc2)nc2ccccn2c1=O)c1nc2ccccc2s1	TDP1 cell noCPT 12µM, TDP1 cell CPT inconclusive (no result: DRD3 antagonist, IL-1B inflam inh)
COc1ccc(-c2nc(CN3CCN(C(=O)c4ccco4)CC3)c(C)o2)c(F)c1	TDP1 cell noCPT inconclusive, DRD3 agonist 35
COC(=O)[C@@]1(Cc2ccc(F)cc2)[C@H]2c3cc(C(=O)N(C)C)n(Cc4ccc(OC)c(OC)c4)c3C[C@H]2CN1C(=O)c1ccccc1	TDP1 cell noCPT inconclusive, TDP1 cell CPT inconclusive
CCOc1ccc(CCNC(=O)COC(=O)Cn2nc(C)c([N+](=O)[O-])c2C)cc1OCC	none
Cc1ccsc1C=Nc1ccc(O)cc1	TDP1 cell noCPT inconclusive, IL-1B inflam inh -99, TDP1 cell CPT inconclusive
Cc1ccc2oc(C(=O)N3CCC(O)(c4cccc(C(F)(F)F)c4)CC3)c(C)c2c1	TDP1 cell noCPT inconclusive, IL-1B inflam inh -52 (no result: ClpP mod)
COc1ccc(S(=O)(=O)N(C)CC(=O)NC2CCCC2)cc1OC	none
Cc1nnc(NC(=O)CSc2nccn2Cc2ccc(Cl)cc2)s1	TDP1 cell noCPT inconclusive, TDP1 cell CPT inconclusive (no result: DRD3 antagonist, IL-1B inflam inh)
CCCCCCCCCCCCCCCC[N+](C)(C)CCN(Cc1ccc(OC)cc1)c1ncccn1	TDP1 cell noCPT 2.5µM, DRD3 antagonist -55, TDP1 cell CPT 4µM
CCOc1ccccc1N(C)C(=O)CCS(=O)(=O)c1ccc2c(c1)NC(=O)C(C)S2 (stereo not drawn)	TDP1 cell noCPT 21µM, TDP1 cell CPT inconclusive
COC(=O)c1cnc(Nc2nc(C(N)Cc3ccc(Cl)cc3)cs2)nc1C(F)(F)F (stereo not drawn)	TDP1 cell noCPT 23µM, TDP1 cell CPT inconclusive
CCC(=O)Nc1ccc(C(=O)CSc2nnc(-c3ccc(NS(=O)(=O)CC)cc3)o2)cc1OC	TDP1 cell noCPT 1.2µM, TDP1 cell CPT 1.6µM (no result: ClpP mod)
Cn1c(=O)c2cc(NC(=O)CCc3ccccc3)ccc2n1Cc1cccc(C(F)(F)F)c1	TDP1 cell noCPT 13µM, TDP1 cell CPT 16µM
CCn1c(SCC(=O)N2CCCc3ccccc32)nnc1-c1c[nH]c2ccccc12	TDP1 cell noCPT inconclusive, DRD3 antagonist -51, TDP1 cell CPT inconclusive
CCCc1nc2ccccc2c(C(=O)O)c1CC	none
CCCNC(=O)CSc1nc2ccc(OCC)cc2s1	none
Cc1ccc(S(=O)(=O)N2CCCC2)cc1C(=O)NCC(C)(C)N1CCOCC1	TDP1 cell noCPT inconclusive
Cc1noc(-c2ccccc2OCC(=O)Nc2ccccc2[N+](=O)[O-])n1	TDP1 cell noCPT inconclusive, TDP1 cell CPT inconclusive (no result: DRD3 antagonist, IL-1B inflam inh)
CCN(CC)S(=O)(=O)c1ccc(NC=C(C#N)C#N)cc1	TDP1 cell noCPT inconclusive (no result: ClpP mod)
COc1ccc(Br)cc1C1Nc2ccccc2C(=O)N1NC(=O)c1ccncc1 (stereo not drawn)	none
